Assay [1] is described as follows: ATG_E_Box_CIS: Attagene CIS-FACTORIAL HepG2 Assay for human Enhancer Box (E-box) (AID 2282936). To be noted: HepG2 E-box cis-reporter transcription, actives raise or lower the signal. The method, boiled down: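 DMSO served as negative control and baseline for bidirectional fitting. Human hepatoma HepG2 cells, transiently transfected with cis-reporter constructs, were dosed 24 h; reporter mRNA read by RT-PCR and capillary electrophoresis.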

Assay [2] is described as follows: ATG_M_61_CIS: Attagene CIS-FACTORIAL HepG2 Assay for M61 Transcription Factor (Internal Marker) (AID 2282937). As to conditions: HepG2 Attagene CIS-FACTORIAL M61 internal marker reporter; actives raise or lower the signal. A digest of the protocol:
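Endogenous transcription factor activity in HepG2 is read through transiently transfected cis-element reporter units. After 24 h dosing, RNA undergoes reverse transcription, PCR and primer extension with 6-FAM before capillary electrophoresis; DMSO-referenced bidirectional fit.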

The nature of assay [3]: ATG_EGR_CIS: Attagene CIS-FACTORIAL HepG2 Assay for human Early Growth Response 1 (EGR1) (AID 2282938). To be noted: HepG2 Attagene CIS-FACTORIAL EGR reporter mRNA; actives raise or lower the signal. A digest of the protocol: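 Activity is taken as induction or loss of reporter mRNA versus DMSO, fitted bidirectionally. Transcripts from cis-regulated reporter units in transiently transfected HepG2 were measured after 24 h by RT-PCR with capillary electrophoresis.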

A short description of assay [4]: ATG_M_19_CIS: Attagene CIS-FACTORIAL HepG2 Assay for M19 Transcription Factor (Internal Marker) (AID 2282939). To be noted: HepG2 Attagene CIS-FACTORIAL M19 internal marker reporter; actives raise or lower the signal. The method, boiled down: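 HepG2 cells transiently transfected with cis-regulated multiplexed reporter units, dosed 24 h. Reporter mRNA quantified by RT-PCR and capillary electrophoresis; internal background marker fitted bidirectionally versus DMSO.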

Assay [5] is described as follows: ATG_ERE_CIS: Attagene CIS-FACTORIAL HepG2 Assay for Estrogen Response Element (ERE) (AID 2282940). To be noted: HepG2 ERE cis-reporter, Attagene RNA transcript; actives raise or lower the signal. A digest of the protocol:
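HepG2 cells transiently transfected with multiplexed cis-element reporter units, measuring endogenous transcription factor activity; ERE reporter mRNA quantified after 24 h exposure by RT-PCR, fluorescent labelling, HpaI digestion and capillary electrophoresis. Bidirectional change versus DMSO.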

The nature of assay [6]: ATG_Ets_CIS: Attagene CIS-FACTORIAL HepG2 Assay for human Erythroblast Transformation Specific (ETS) (AID 2282941). To be noted: HepG2 ETS cis-reporter transcription, actives raise or lower the signal. The method, boiled down:
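After transient cis-reporter transfection, HepG2 cells receive test chemical for 24 h. Reporter mRNA levels, measured by RT-PCR and capillary electrophoresis fluorescence, are analysed bidirectionally relative to the DMSO baseline.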

Assay [7] concerns the target Hepatocyte nuclear factor 3-beta (Homo sapiens) (UniProt Q9Y261). Briefly: ATG_FoxA2_CIS: Attagene CIS-FACTORIAL HepG2 Assay for human Forkhead box A2 (FOXA2) (AID 2282942). To be noted: HepG2 cis-reporter transcription factor activity, 24 h; actives raise or lower the signal. A digest of the protocol: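 Reporter transcript induction is measured by fluorescence after capillary electrophoresis of RT-PCR products from HepG2 cells exposed 24 h. Cis-regulated reporter units report endogenous factor activity; curves fitted both directions against DMSO.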

Assay [8] in a line: ATG_FoxO_CIS: Attagene CIS-FACTORIAL HepG2 Assay for human Forkhead box O (FoxO) (AID 2282943). As to conditions: HepG2 Attagene cis-reporter, FoxO element, mRNA; actives raise or lower the signal. The method, boiled down: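 HepG2, transient MRTU transfection (cis element, endogenous TFs). Dose 24 h. TriZol RNA → oligo(dT) RT → PCR → 6-FAM primer extension → HpaI cut → CE. Gain/loss vs DMSO.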

Assay [9] is described as follows: ATG_GATA_CIS: Attagene CIS-FACTORIAL HepG2 Assay for human GATA Binding Protein (AID 2282944). As to conditions: HepG2 GATA cis-element reporter, Attagene multiplex mRNA; actives raise or lower the signal. A digest of the protocol: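 HepG2 cells transiently transfected with multiplexed cis-element reporter units measure endogenous GATA activity; after 24 h compound exposure, reporter mRNA quantified by RT-PCR and capillary electrophoresis. Changes fitted in both directions vs DMSO.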

Assay [10] is described as follows: ATG_GLI_CIS: Attagene CIS-FACTORIAL HepG2 Assay for human Zinc Finger Protein GLI1 (AID 2282945). To be noted: HepG2, Attagene cis-factorial reporter mRNA, GLI element; actives raise or lower the signal. The method, boiled down:
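Bidirectional curve fits relative to DMSO, using reporter mRNA levels from RT-PCR plus capillary electrophoresis. Cells were HepG2 transiently carrying cis-regulated reporter constructs, harvested 24 h after dosing.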

For assay [11], the target named is Bile acid receptor (Homo sapiens) (UniProt Q96RI1). Description: ATG_IR1_CIS: Attagene CIS-FACTORIAL HepG2 Assay for human Nuclear Receptor Subfamily 1 Group H Member 4 (NR1H4), IR1 submotif (AID 2282946). To be noted: IR1 reporter transcription, actives raise or lower the signal. A digest of the protocol:
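Cells (human HepG2) carry transiently transfected cis-promoter reporter transcription units. Compounds are incubated 24 h, total RNA is reverse-transcribed and amplified, and labelled fragments are resolved by capillary electrophoresis. Curves use DMSO as baseline.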

A short description of assay [12]: ATG_GRE_CIS: Attagene CIS-FACTORIAL HepG2 Assay for human Glucocorticoid Response Elements (GRE) (AID 2282947). As to conditions: HepG2 GRE cis-reporter, Attagene multiplex mRNA; actives raise or lower the signal. A digest of the protocol:
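Assay uses human hepatoma HepG2 cells transfected with cis-promoter reporter units, exposed 24 h. mRNA from reporters detected by RT-PCR plus capillary electrophoresis; DMSO serves as negative control and baseline.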

Assay [13] can be described thus: ATG_ISRE_CIS: Attagene CIS-FACTORIAL HepG2 Assay for human Interferon Regulatory Factor 1 (IRF1) binding to an Interferon-Stimulated Response Element (ISRE) (AID 2282948). To be noted: HepG2 ISRE cis-reporter (Attagene), mRNA transcription readout; actives raise or lower the signal. A digest of the protocol: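 Quantitation relies on labelled RT-PCR fragments separated by capillary electrophoresis. Human HepG2 cells bearing cis-promoter reporter constructs were treated 24 h; DMSO served as baseline for bidirectional fitting.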

A short description of assay [14]: ATG_M_32_CIS: Attagene CIS-FACTORIAL HepG2 Assay for M32 Transcription Factor (Internal Marker) (AID 2282949).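 Further: background control marker of the multiplexed CIS panel rather than a real target.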 As to conditions: HepG2 Attagene cis-factorial M32 reporter, mRNA; actives raise or lower the signal. A digest of the protocol: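 Internal background marker read-out: RT-PCR/capillary electrophoresis fluorescence of reporter transcripts from transiently transfected HepG2 cells after 24 h chemical exposure. Activity fitted bidirectionally relative to DMSO negative control.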

Assay [15] can be described thus: ATG_M_06_CIS: Attagene CIS-FACTORIAL HepG2 Assay for M06 Transcription Factor (Internal Marker) (AID 2282950). As to conditions: HepG2 Attagene CIS-FACTORIAL M06 internal marker reporter; actives raise or lower the signal. A digest of the protocol:
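Internal background marker within multiplexed cis-reporter HepG2 system. Cells transiently transfected, dosed 24 h; reporter mRNA measured by RT-PCR, HpaI digestion and capillary electrophoresis. Bidirectional fit relative to DMSO.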

In assay [16] the target is Hypoxia-inducible factor 1-alpha (Homo sapiens) (UniProt Q16665). Briefly: ATG_HIF1a_CIS: Attagene CIS-FACTORIAL HepG2 Assay for human Hypoxia Inducible Factor 1 (HIF1A) (AID 2282951). As to conditions: HepG2 Attagene cis-factorial HIF1a reporter transcription; actives raise or lower the signal. The method, boiled down:
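Fluorescence intensity of capillary-separated, 6-FAM-labelled reporter amplicons gives mRNA induction in HepG2 cells carrying transfected cis-promoter reporter units; cells exposed 24 h, responses fitted up or down from DMSO.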

The target of assay [17] is Hepatocyte nuclear factor 6 (Homo sapiens) (UniProt Q9UBC0). Description: ATG_HNF6_CIS: Attagene CIS-FACTORIAL HepG2 Assay for human Hepatocyte Nuclear Factor 6 (HNF6) (AID 2282952). As to conditions: HepG2 Attagene cis-factorial HNF6 reporter transcription; actives raise or lower the signal. A digest of the protocol:
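Multiplexed mRNA reporter assay in transfected HepG2; 24 h dosing; RT-PCR plus capillary electrophoresis fluorescence; DMSO-referenced bidirectional curve fitting.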

Assay [18] has as its target Heat shock factor protein 1 (Homo sapiens) (UniProt Q00613). Description: ATG_HSE_CIS: Attagene CIS-FACTORIAL HepG2 Assay for human Heat Shock Transcription Factor 1 (HSE) (AID 2282953). As to conditions: HepG2 HSE cis-reporter, Attagene RNA transcription; actives raise or lower the signal. The method, boiled down:
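HepG2 cells transfected with cis-promoter reporter units sensing endogenous transcription factor activity; reporter mRNA quantified 24 h post-dose by RT-PCR and capillary electrophoresis of 6-FAM-labelled products. Bidirectional fitting against DMSO.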

The nature of assay [19]: ATG_MRE_CIS: Attagene CIS-FACTORIAL HepG2 Assay for human Metal Responsive Element (MRE) (AID 2282954). To be noted: HepG2 MRE cis-reporter transcription, Attagene multiplex; actives raise or lower the signal. The method, boiled down:
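After a 24 h chemical exposure, transiently transfected HepG2 cells yield RNA whose reporter sequences are amplified, FAM-labelled and sized by capillary electrophoresis. Curves are fitted bidirectionally relative to DMSO.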

A short description of assay [20]: ATG_PBREM_CIS: Attagene CIS-FACTORIAL HepG2 Assay for human Phenobarbital-responsive Enhancer Module (PBREM) (AID 2282955). As to conditions: HepG2 PBREM cis-reporter, Attagene multiplexed transcription; actives raise or lower the signal. A digest of the protocol: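 Cells were transfected with cis-element reporter units and treated for 24 h, after which RNA was extracted and reporter transcripts measured by RT-PCR and capillary electrophoresis.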

Structures are written as SMILES. “And” between values parts separate entries of the source, which are not always exact repeats. Equal entries are not always repeated. Some structures have more than one record in an assay (separate samples or runs), and their calls can disagree. The source made the active and inactive calls. How the source made its calls: active means hit-call score of the fitted dose curve at least 0.9, where 1 is the maximum; inactive means score below 0.9.

Sequence of Hepatocyte nuclear factor 3-beta (Homo sapiens) (Q9Y261 whole entry, looked up): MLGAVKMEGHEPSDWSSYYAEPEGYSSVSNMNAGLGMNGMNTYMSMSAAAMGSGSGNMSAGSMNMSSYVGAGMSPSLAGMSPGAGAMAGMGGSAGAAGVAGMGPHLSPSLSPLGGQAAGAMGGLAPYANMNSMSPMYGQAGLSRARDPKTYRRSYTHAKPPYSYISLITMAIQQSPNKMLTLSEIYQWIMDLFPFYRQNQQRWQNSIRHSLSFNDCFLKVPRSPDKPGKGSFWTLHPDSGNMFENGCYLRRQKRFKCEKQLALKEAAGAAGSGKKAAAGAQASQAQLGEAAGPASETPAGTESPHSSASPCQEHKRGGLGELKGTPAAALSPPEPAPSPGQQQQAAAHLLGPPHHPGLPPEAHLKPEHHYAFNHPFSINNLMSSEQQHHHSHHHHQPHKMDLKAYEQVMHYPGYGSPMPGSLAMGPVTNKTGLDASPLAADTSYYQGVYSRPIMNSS
Sequence of Hypoxia-inducible factor 1-alpha (Homo sapiens) (Q16665 whole entry, looked up): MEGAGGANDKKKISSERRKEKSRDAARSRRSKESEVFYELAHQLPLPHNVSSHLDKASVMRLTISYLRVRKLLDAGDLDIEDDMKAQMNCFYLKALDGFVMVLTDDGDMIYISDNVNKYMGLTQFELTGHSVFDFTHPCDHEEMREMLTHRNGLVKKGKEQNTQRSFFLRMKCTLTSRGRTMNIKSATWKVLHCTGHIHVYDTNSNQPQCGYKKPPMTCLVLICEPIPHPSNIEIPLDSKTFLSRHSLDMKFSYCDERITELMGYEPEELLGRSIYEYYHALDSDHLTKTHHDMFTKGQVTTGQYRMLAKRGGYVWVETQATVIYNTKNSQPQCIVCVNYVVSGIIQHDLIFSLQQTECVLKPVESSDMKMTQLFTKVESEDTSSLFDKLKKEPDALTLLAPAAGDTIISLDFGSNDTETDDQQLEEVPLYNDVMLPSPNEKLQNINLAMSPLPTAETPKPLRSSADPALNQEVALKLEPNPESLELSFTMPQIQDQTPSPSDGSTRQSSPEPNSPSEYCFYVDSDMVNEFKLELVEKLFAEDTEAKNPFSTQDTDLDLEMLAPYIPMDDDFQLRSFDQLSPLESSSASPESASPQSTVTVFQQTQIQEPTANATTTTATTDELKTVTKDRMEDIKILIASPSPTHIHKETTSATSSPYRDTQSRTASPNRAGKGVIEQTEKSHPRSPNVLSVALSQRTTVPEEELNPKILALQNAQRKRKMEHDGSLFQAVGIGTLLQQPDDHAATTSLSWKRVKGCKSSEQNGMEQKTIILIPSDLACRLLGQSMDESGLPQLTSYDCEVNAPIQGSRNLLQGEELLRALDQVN
Sequence of Bile acid receptor (Homo sapiens) (Q96RI1 whole entry, looked up, the tested form may be a part): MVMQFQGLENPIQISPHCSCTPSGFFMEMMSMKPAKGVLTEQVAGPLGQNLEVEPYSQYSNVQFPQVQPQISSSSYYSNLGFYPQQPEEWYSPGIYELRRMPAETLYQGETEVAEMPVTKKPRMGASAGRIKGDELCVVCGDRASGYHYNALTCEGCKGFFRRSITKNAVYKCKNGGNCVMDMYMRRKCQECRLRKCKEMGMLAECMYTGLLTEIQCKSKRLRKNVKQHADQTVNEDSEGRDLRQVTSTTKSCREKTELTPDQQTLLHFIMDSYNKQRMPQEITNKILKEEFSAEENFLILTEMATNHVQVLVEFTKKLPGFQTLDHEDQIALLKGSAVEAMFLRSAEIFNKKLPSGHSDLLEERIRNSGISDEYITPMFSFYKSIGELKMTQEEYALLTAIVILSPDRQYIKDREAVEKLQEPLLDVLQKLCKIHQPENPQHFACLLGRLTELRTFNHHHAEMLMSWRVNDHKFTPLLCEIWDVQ
Sequence of Hepatocyte nuclear factor 6 (Homo sapiens) (Q9UBC0 whole entry, looked up): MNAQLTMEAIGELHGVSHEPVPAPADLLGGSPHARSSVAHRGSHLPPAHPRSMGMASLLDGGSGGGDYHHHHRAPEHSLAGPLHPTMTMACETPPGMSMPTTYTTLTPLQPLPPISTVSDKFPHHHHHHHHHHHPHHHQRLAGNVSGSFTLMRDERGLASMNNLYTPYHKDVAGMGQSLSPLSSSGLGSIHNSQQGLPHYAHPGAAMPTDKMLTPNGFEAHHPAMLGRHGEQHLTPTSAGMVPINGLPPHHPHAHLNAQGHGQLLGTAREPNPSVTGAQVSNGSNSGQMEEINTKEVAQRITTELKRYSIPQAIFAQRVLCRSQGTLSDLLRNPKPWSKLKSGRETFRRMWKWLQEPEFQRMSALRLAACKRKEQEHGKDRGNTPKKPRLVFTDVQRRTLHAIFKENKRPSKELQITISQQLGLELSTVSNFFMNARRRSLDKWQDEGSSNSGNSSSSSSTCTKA
Sequence of Heat shock factor protein 1 (Homo sapiens) (Q00613 whole entry, looked up): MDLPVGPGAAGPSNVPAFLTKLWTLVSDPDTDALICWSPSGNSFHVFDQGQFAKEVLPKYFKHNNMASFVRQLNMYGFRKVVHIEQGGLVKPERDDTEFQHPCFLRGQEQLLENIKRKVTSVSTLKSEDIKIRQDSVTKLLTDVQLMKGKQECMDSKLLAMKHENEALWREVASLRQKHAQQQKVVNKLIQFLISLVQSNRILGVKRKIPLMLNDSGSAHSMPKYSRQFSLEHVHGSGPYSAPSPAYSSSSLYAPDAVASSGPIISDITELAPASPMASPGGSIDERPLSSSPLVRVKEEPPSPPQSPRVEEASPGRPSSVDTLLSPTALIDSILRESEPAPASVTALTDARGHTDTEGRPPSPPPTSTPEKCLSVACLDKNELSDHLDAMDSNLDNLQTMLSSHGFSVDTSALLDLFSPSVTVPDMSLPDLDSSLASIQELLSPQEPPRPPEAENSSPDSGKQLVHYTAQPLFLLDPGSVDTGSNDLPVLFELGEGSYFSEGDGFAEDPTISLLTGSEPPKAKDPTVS

With `Cc1cccc(C)c1N`, the outcome in [1], in [2], in [3], in assay [4], in assay [5] and in assay [6] was inactive. Also, the call in assay [7], in [8], in assay [9], in assay [10], in assay [11] and in [12] was inactive. For the same compound, the result in [13], in assay [14], in assay [15], in [16], in [17] and in [18] was inactive. Also, in assay [19], the result was inactive.
Regarding `NS(=O)(=O)C(F)(F)C(F)(F)C(F)(F)C(F)(F)C(F)(F)C(F)(F)C(F)(F)C(F)(F)F`, the AC50 in [1] is 240 µM (active); in assay [3], 52 µM (active) and 40.8 µM (active); in assay [5] it was 14.2 µM (active) and 38.2 µM (active) and 5.74 µM (active); in [6] it was 38.8 µM (active); in assay [7] it was 258 µM (active); in [11] it was 9.66 µM (active). Further, the AC50 in [13] is 91.1 µM (active) and 35.8 µM (active); in [16] it was 8.26 µM (active); in [17] it was 96.7 µM (active); in [18], 59.8 µM (active) and 115 µM (active) and 28.3 µM (active); in assay [19] it was 52.2 µM (active) and 39.2 µM (active) and 50 µM (active); in assay [20], 46.7 µM (active) and 33.8 µM (active). For the same compound, the result in assay [1], in assay [2], in assay [3], in assay [4], in assay [6] and in assay [7] was inactive. Besides, the compound was classed as inactive in assay [8], in assay [9], in assay [10], in [11], in assay [12] and in assay [13]. For the same compound, the call in [14], in assay [15], in assay [16], in assay [17] and in assay [20] was inactive.
Turning to `Oc1ccc(Cl)cc1Cl`, the result in assay [1], in assay [2], in assay [3], in assay [4], in [6] and in assay [7] was inactive. In addition, the call in assay [8], in assay [9], in [10], in assay [11], in [12] and in assay [13] was inactive. For the same compound, the outcome in assay [14], in assay [15], in assay [16], in assay [17], in assay [18] and in [19] was inactive. Moreover, the result in [20] was inactive. Further, the half-maximal activity concentration (AC50) in assay [5] is 75.9 µM (active).
Regarding `CCSC(=O)N(CC)C1CCCCC1`, the result in assay [1], in assay [2], in [3], in assay [4], in assay [5] and in [6] was inactive. The call in assay [7], in [8], in assay [9], in assay [10], in assay [11] and in assay [12] was inactive. Moreover, the result in [13], in [14], in assay [15], in assay [16], in [17] and in assay [18] was inactive. Moreover, in [19], the compound was classed as inactive.
`Nc1ccc(-c2ccc(N)cc2)cc1`: the result in [1], in [2], in [3], in [4], in assay [6] and in [7] was inactive. Further, the result in assay [8], in assay [9], in assay [10], in assay [12], in assay [13] and in assay [14] was inactive. Also, the result in [16], in assay [17], in assay [18], in assay [19] and in [20] was inactive. Also, the AC50 in [5] was 33.2 µM (active).

The term AC50 denotes the midpoint of the concentration-response curve, whichever way the signal moves.

For the origin of these results see PubChem BioAssay (EPA / NIEHS).
